In the library only some 3.4% were active in any assay of this set; here they are far more common.
GCN5L2 inh: GCN5L2 (KAT2A) acetyltransferase inhibition. GCN5L2 HAT assay, ThioGlo1 CoA-SH fluorescence. Potency, µM (titrated, usually from 58.9 µM), for the others: top-dose activity change, negative = inhibition, usual class: inhibitors. 0.21% of 390,000 active; note: % is set by controls: 0 for no effect and ±100 for the full control effect
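GCN5L2 (20nM final) in 50mM HEPES, 0.1mM EDTA pH 7.5, 0.01% Tween-20 was preincubated 15 min at room temperature with compound, then given ThioGlo1 (50uM), H3(1-25) peptide (75uM) and acetyl-CoA (70uM); CoA-thiol fluorescence (Ex340/Em540) was read at 0 and 20 min.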
PKM2 act: PKM2 (human) enzyme activation. Potency, µM (series often up to 57.5 µM), without a hit: at the highest dose activation, hits mostly activators. 0.34% of 260,000 active. P14618. purified PKM2, Kinase-Glo ATP luminescence, activation; response scale: 0% is enzyme alone, no compound; note: % is set by controls: 0 for no effect and ±100 for the full control effect; nearly all actives have a fitted effect of over 55% in size
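hPK-M2, >95% pure; 0.1 mM ADP / 0.5 mM PEP final; imidazole pH7.2 buffer w/ 7 mM MgCl2, 50 mM KCl; 1 h RT; Kinase-Glo lum. Intermediate enzyme activity for dual inhibitor/activator qHTS.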
PLK1 PBD block: blocks phosphopeptide binding to human PLK1 polo-box domain | P53350 | Plk1 PBD binding of FITC phosphopeptide, fluorescence polarization | Potency, µM, for the others: max response, negative = inhibition, hits mostly inhibitors | 2.8% of 360,000 active | AID 720504; note: series mostly up to about 57 µM; % is set by controls: 0 for no effect and ±100 for the full control effect; nearly all actives have a fitted effect of over 65% in size
Target sequence (P53350 whole entry, looked up, the tested form may be a part): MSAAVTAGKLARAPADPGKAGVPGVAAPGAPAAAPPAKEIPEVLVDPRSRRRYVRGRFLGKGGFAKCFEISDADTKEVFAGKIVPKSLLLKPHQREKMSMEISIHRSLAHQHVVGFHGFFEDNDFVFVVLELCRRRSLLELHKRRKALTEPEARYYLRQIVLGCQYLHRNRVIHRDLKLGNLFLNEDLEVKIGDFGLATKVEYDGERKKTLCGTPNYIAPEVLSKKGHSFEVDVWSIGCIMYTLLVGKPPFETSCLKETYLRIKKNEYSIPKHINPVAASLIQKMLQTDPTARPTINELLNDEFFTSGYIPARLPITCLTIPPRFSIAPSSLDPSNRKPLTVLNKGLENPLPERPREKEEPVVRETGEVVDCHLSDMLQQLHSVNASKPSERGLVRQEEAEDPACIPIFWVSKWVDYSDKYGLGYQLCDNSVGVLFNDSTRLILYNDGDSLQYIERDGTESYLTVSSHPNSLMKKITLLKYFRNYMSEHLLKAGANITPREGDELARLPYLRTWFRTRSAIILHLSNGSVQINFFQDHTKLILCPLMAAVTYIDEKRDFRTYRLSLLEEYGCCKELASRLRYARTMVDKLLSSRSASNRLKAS
VDR inh: inhibitors of human vitamin D receptor; P11473; VDR-SRC2-3 peptide fluorescence polarization, 2 h; Potency, µM, without a hit: max response, negative = inhibition, most hits filed as inhibitors; 0.93% of 400,000 active; AID 504847; note: % is set by controls: 0 for no effect and ±100 for the full control effect
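Fluorescence polarization assay of small-molecule disruption of VDR binding to coregulator peptide SRC2-3. Compounds and controls pin-transferred, then read after 2 h incubation at ambient room temperature.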
GLS inh: inhibitors of human glutaminase (GLS); O94925; GLS enzymatic activity, qHTS titration; Potency, µM (top dose mostly 45.5 µM), for the others: at the highest dose activity change, negative = inhibition, actives largely listed as inhibitors; 0.21% of 410,000 active; AID 624170; note: % is set by controls: 0 for no effect and ±100 for the full control effect
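Two-point fluorescence kinetic (t0, 30 min RT) for hKGA; glutamate detected via glutamate oxidase–HRP–Amplex Red. Substrate: 1 mM L-glutamine solution; buffer 45 mM KH2PO4, pH 8.2.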
Mito fusion act: inhibitors of mitochondrial division or activators of mitochondrial fusion. AID 485298. Potency, µM (top dose mostly 46.1 µM), inactives show at the top dose growth rescue (activation), hits mostly activators. 0.23% of 320,000 active. S. cerevisiae fusion-defective mutant growth rescue, CellTiterGlo 48 h; note: % of control where 0% means no effect; nearly all actives have a fitted effect of over 45% in size
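Yeast fusion mutant, YPEG (non-fermentable carbon), compound, 48 h at 37C non-permissive; CellTiterGlo added, 10 min RT, luminescence read. Rescued growth = division inhibition.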
* marks the source's active call; other numbers are inactive results; ? = inconclusive; / = no result shown; [ ] = remark or other dose. Calls come from the whole dose curve; as a rule, active = well fitted curve in the direction sought with a large enough effect; inconclusive = small, poorly fitted or top-dose-only effect, or another doubt; inactive = no such curve, though single readings can be large; an effect the other way counts as inactive or inconclusive. Potency is the fitted concentration of half-maximal effect.

SMILES	GCN5L2 inh	PKM2 act	PLK1 PBD block	VDR inh	GLS inh	Mito fusion act
COc1ccc(CCNC(=O)CC(Cc2ccc(C)cc2)C(=O)O)cc1OC (stereo unspecified)	14%	/	24µM*	-30%	4%	-16%
COc1ccc(CCNC(=O)CCN2C(=O)C3CC=CCC3C2=O)cc1OC (stereo unspecified)	-4%	-9%	24µM*	9%	15%	-1%
Cc1cc(=O)nc2c3ccccc3n(CC(=O)NCCCN3CCCC3=O)n12	1%	/	-24%	-20%	9%	0%
COCC(=O)OC1CCn2c1nc1c2C(=O)C(C)=C(NC(C)=O)C1=O (stereo unspecified)	/	/	-21%	-4%	?	/
CCOc1cc(/C=N/NC(=O)c2nn(C)cc2Br)ccc1OCc1ccccc1Cl	-11%	6%	-6%	-19%	0%	4µM*
CCc1ccc(S(=O)(=O)/N=C2\C=C(NS(=O)(=O)c3ccccc3)C(=O)c3ccccc32)cc1	?	/	21µM*	?	-2%	-14%
CCCNS(=O)(=O)c1ccc(CCC(=O)N2CCCCC2)cc1	0%	0%	24µM*	?	23%	0%
Cc1ccc(NC(=O)c2cn3c4c(ccc(Cl)c4c2=O)OC(C)C3)c(C)c1 (stereo unspecified)	3%	/	/	11%	0%	/
Cc1c(Cl)cccc1NC(=O)N1CCN(C(=O)c2ccco2)CC1	-15%	-9%	17µM*	-25%	2%	4%
CCc1ccc(OCc2ccccc2C(=O)Nc2ccc3nc(C)cc(N)c3c2)cc1	-1%	/	/	44%	/	/
CCCCCCCCCCCCCCCCCC(=O)[O][Al]	/	/	/	/	-3%	/
CO/N=C(/C(=O)N[C@@H]1C(=O)N2C(C(=O)[O-])=C(C[n+]3ccn4ncccc43)CS[C@H]12)c1nsc(N)n1	/	/	/	/	-24%	/
CCOc1ccc(C(=O)Nc2ccc3nc(SCC(=O)N4CCc5ccccc54)sc3c2)cc1	-7%	/	/	-2%	1%	/
Cc1ccc(COc2ccc(-c3cc(C(F)(F)F)n4nc(C)cc4n3)cc2)cc1	-10%	/	/	6%	-8%	/
O=C(NCc1nnc2c(C(F)(F)F)cc(Cl)cn12)C1CCCC1	-7%	1%	-27%	7%	0%	-10%
CCCCCC(=O)/C=C/[C@@H]1[C@@H](C/C=C\CCCC(=O)O)[C@@H](O)C[C@H]1O	/	/	/	0%	/	/
COc1ccccc1NS(=O)(=O)c1cc(NC(C)=O)ccc1N1CCCCC1	-15%	0%	9.5µM*	?	5%	10%
NC(=O)[C@@H]1CCCN1C(=O)[C@H](Cc1cnc[nH]1)NC(=O)[C@@H]1CCC(=O)N1	-22%	/	/	2%	-14%	/
Cn1nc(C(C)(C)C)cc1N1C(=O)CCC1(C)C(=O)Nc1ccc2c(c1)OCCO2 (stereo unspecified)	/	/	-3%	/	2%	/
Cc1ccc(-c2csc(=S)[nH]2)cc1	-12%	-4%	?	?	-28%	8%
CC(=O)CC(=O)Nc1ccn(-c2ccccc2)n1	-3%	0%	-5%	3%	15%	-7%
Cc1ccccc1NC(=O)CSCC(=O)Nc1ccccc1C	3%	-5%	-2%	9%	12%	1%
C=CCc1cccc2cc(C(=O)Nc3ccc(F)cc3)c(=O)oc12	-1%	-8%	-12%	-5%	8%	-4%
Cc1cccc(C)c1NC(=O)C(c1ccccc1)N1CCC1=O (stereo unspecified)	43%	-3%	17µM*	?	29%	2%
O=c1c(N=Nc2ccc(O)cc2)c(-c2ccccc2)[nH]n1-c1ccc([N+](=O)[O-])cc1	-10%	-1%	-16%	-15%	-5%	6%
SMILES	GCN5L2 inh	PKM2 act	PLK1 PBD block	VDR inh	GLS inh	Mito fusion act
Cc1cc(C(=O)O)ccc1-c1ccc(/C=C2\NC(=O)N(Cc3ccccc3Cl)C2=O)o1	?	20µM*	17µM*	?	-12%	9%
CCCn1c(COc2ccccc2OC)nc2ccccc21	-7%	16µM*	5%	8%	-8%	-7%
CC1CCCCN1S(=O)(=O)c1ccc2[nH]c(=O)cc(C(=O)NCCc3ccc(Cl)cc3)c2c1 (stereo unspecified)	2%	/	/	18%	7%	/
CC(=O)Nc1ccc(SCC(=O)c2cc(C)n(-c3ccccc3)c2C)cc1	-1%	-8%	-23%	-4%	-1%	?
COc1ccc(CN2C(=O)NC3(CCCCCC3)C2=O)cc1F	-3%	2%	3.4µM*	-12%	-21%	1%
O=C(NCC(=O)N1CCN(C/C=C/c2ccccc2)CC1)c1ccc(Br)cc1	0%	/	-8%	-2%	-2%	/
CCN(CC)C(=O)[C@@]1(c2ccccc2)C[C@@H]1CN	4%	/	/	12%	-5%	/
CCN(CC)S(=O)(=O)c1ccc(N2CCOCC2)c(NC(=O)c2ccccc2)c1	0%	-12%	-5%	15%	-6%	-1%
N#CC(C#N)=C1C=C2C=C(N3CCOCC3)CCC2CC1 (stereo unspecified)	2%	2%	52%	71µM*	-8%	-9%
O=C1CC(c2ccc(Cl)cc2)CC(=O)C1CS(=O)(=O)c1ccccc1 (stereo unspecified)	?	-10%	27µM*	?	?	-5%
O=C(Nc1ccc(N2CCOCC2)cc1)c1ccc2nc(-c3ccco3)c(-c3ccco3)nc2c1	-3%	1%	-10%	13%	3%	1%
CC(=O)N1CCCc2cc(S(=O)(=O)N3CCCC(C(=O)N4CCN(c5ccccc5F)CC4)C3)ccc21 (stereo unspecified)	-10%	/	/	1%	-17%	/
CC(=O)Nc1cccc(Oc2nc(C)cc(C)c2C#N)c1	-9%	4%	24µM*	?	-3%	5%
O=[N+]([O-])c1ccc(S(=O)(=O)Nc2ccc(-c3ccccc3)cc2)cc1	/	/	-14%	/	10%	/
C#CC(=O)CC1(CN(Cc2ccccc2)C(=O)OC(C)(C)C)CCCCC1	/	/	12µM*	?	0%	/
CCOC(=O)C1CCN(C(=O)COC(=O)c2ccc([N+](=O)[O-])o2)CC1	2%	/	-8%	1%	-10%	2%
C=C(C)Cn1c(N2CCC(Cc3ccccc3)CC2)nc2c1c(=O)[nH]c(=O)n2C	0%	8%	-9%	6%	-10%	16µM*
Cc1cc(C)n2nc(C(=O)Nc3ccc4c(c3)OCO4)cc2n1	1%	-4%	-6%	11%	0%	-2%
Clc1ccc(-c2cc3nc(NCc4cccc(Cl)c4)ccn3n2)cc1	/	/	-25%	/	-1%	/
CC(C)=CCC1C(=O)N(c2ccccc2)N(c2ccccc2)C1=O	31%	/	/	25µM*	43%	/

Screening results (PubChem)
